# PubChem BioAssay (EPA / NIEHS)
# Results filed as inconclusive are left out. The source made the active and inactive calls. The calls were made as follows, unless noted: active = hit-call score of the fitted dose curve at least 0.9, where 1 is the maximum; inconclusive = response in the unintended direction; inactive = score below 0.9.
# Legend:
# [1] = TOX21_p53_BLA_p2_viability: Viability Assessment in the Tox21 HCT-116 p53 Agonism Beta-lactamase Assay, Phase 2 (AID 2283591);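 also: compound exposure lasted 16 h at 37 °C; actives lower the ATP signal meaning cytotoxicity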
# Procedure, shortened: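 HCT116 p53-bla cells, 4000/well, dosed after 5 h plating (217-fold dilution of DMSO stocks) and incubated 16 h at 37C. Viability taken as cellular ATP by CellTiter-Glo luminescence after 30 min RT; signal loss marks cytotoxicity.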
# [2] = TOX21_p53_BLA_p3_viability: Viability Assessment in the Tox21 HCT-116 p53 Agonism Beta-lactamase Assay, Phase 3 (AID 2283593);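 also: cells exposed to compound for 16 h before reading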
# Procedure, shortened: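 HCT116 cells, 4000/well, dosed 5 h after plating by pin transfer (217-fold dilution from DMSO stock) and incubated 16 h at 37C, 5% CO2. Viability read as ATP luminescence with CellTiter-Glo after 30 min at room temperature.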
# [3] = target: Cellular tumor antigen p53 (Homo sapiens) (UniProt P04637); test: TOX21_p53_BLA_p3_ratio: Tox21 HCT-116 p53 Agonism Beta-lactamase Assay, Ratio, Phase 3 (AID 2283596)
# Procedure, shortened: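 Cells were seeded at 4000/well, rested 5 h at 37C, then dosed with DMSO compound solutions (217-fold dilution) for 16 h. CCF4-AM substrate was loaded for 2 h at room temperature, and the 460/530 nm emission ratio was fitted for gain of signal versus DMSO.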
# [4] = TOX21_p53_BLA_p4_viability: Viability Assessment in the Tox21 HCT-116 p53 Agonism Beta-lactamase Assay, Phase 4 (AID 2283597);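 also: hits lower the luminescence signal meaning cytotoxicity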
# Procedure, shortened: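 Cytotoxicity as reduced cellular ATP (CellTiter-Glo luminescence, 30 min room temperature), measured in the same wells following the CCF4 FRET p53 reading. Human HCT-116 cells received compounds in DMSO (217-fold dilution) for 16 h.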
# [5] = target: Cellular tumor antigen p53 (Homo sapiens) (UniProt P04637); test: TOX21_p53_BLA_p5_ratio: Tox21 HCT-116 p53 Agonism Beta-lactamase Assay, Ratio, Phase 5 (AID 2283599)
# Procedure, shortened: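 HCT-116 p53-bla cells (4000/well) plated 5 h, dosed with compound (217-fold DMSO dilution) for 16 h at 37 C; CCF4-AM substrate 2 h at room temperature. Activity is the 460/530 nm emission ratio (405 nm excitation), fitted in gain-of-signal direction versus DMSO.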
# [6] = TOX21_p53_BLA_p5_viability: Viability Assessment in the Tox21 HCT-116 p53 Agonism Beta-lactamase Assay, Phase 5 (AID 2283600)
# Procedure, shortened: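 Viability came from CellTiter-Glo ATP luminescence, read after 30 min at room temperature. Before this, HCT-116 p53-bla cells (4000/well) had 16 hours of compound exposure at 37C, with DMSO stocks diluted 217-fold on transfer.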
# [7] = target: Cellular tumor antigen p53 (Homo sapiens) (UniProt P04637); test: TOX21_p53_BLA_p2_ratio: Tox21 HCT-116 p53 Agonism Beta-lactamase Assay, Ratio, Phase 2 (AID 2283592)
# Procedure, shortened: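 Read-out is the blue/green (460/530 nm, 405 nm excitation) ratio after 2 h CCF4-AM loading, fitted as gain versus DMSO. Compounds, pinned at 217-fold dilution from DMSO stocks, stayed 16 h on HCT-116 beta-lactamase reporter cells seeded 5 h earlier.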
# [8] = target: Cellular tumor antigen p53 (Homo sapiens) (UniProt P04637); test: TOX21_p53_BLA_p4_ratio: Tox21 HCT-116 p53 Agonism Beta-lactamase Assay, Ratio, Phase 4 (AID 2283601)
# Procedure, shortened: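 HCT-116 p53 beta-lactamase reporter cells (4000/well) preincubated 5 h, then compound (217-fold dilution of DMSO stock) for 16 h at 37C. CCF4-AM substrate added 2 h at room temperature; 460/530 nm emission ratio fitted upward versus DMSO.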
# [9] = CCTE_Harrill_HTTr_Viability_MCF7: CCTE's 6-hour Cell Viability Assessment for the High-Throughput Transcriptomics (HTTr) Platform, in MCF-7 cells cultured in DMEM + 10% fetal bovine serum, Harrill Lab (AID 2284010; active = hit-call score of the fitted dose curve at least 0.9, where 1 is the maximum; inactive = score below 0.9)
# Procedure, shortened: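 Eight-point concentration series, six-hour exposure. Propidium iodide exclusion imaged to assess membrane integrity as a cytotoxicity readout; bidirectional fitting was done with DMSO as negative control and activity baseline.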
# [10] = CCTE_Harrill_HTTr_Apoptosis_MCF7: CCTE's 6-hour Apoptosis Assessment for the High-Throughput Transcriptomics (HTTr) Platform, in MCF-7 cells cultured in DMEM + 10% fetal bovine serum, Harrill Lab (AID 2284011; active = hit-call score of the fitted dose curve at least 0.9, where 1 is the maximum; inactive = score below 0.9)
# Procedure, shortened: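 High-content imaging of CellEvent Caspase 3/7 Green signal follows a six-hour exposure, with eight concentrations per chemical. MCF-7 cells grown in DMEM plus 10% fetal bovine serum; activity fitted in both directions against DMSO.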
# Cellular tumor antigen p53 (Homo sapiens), sequence (P04637 whole entry, looked up): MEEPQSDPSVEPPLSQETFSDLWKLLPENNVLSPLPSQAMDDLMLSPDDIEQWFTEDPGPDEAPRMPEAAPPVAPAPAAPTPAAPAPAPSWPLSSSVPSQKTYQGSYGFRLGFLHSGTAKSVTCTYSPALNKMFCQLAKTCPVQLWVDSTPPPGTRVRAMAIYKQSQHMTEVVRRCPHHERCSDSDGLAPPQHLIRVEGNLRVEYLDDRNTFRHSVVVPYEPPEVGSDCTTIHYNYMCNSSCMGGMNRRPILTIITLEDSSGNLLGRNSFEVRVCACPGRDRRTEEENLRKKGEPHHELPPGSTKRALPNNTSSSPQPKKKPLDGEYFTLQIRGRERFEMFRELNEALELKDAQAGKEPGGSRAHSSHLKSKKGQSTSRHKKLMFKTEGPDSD
compound,measurement,setting,value
O=C1CCCCC1Cl (configuration not stated),outcome,[1],inactive
same,outcome,[2],inactive
same,outcome,[3],inactive
same,outcome,[4],inactive
c1ccc(C2(N3CCCC3)CCCCC2)cc1,outcome,[1],inactive
same,AC50,[2],33.1 µM (active)
same,AC50,[3],43.9 µM (active)
same,outcome,[4],inactive
same,outcome,[5],inactive
same,outcome,[6],inactive
OCCSSCCO,outcome,[1],inactive
same,outcome,[7],inactive
same,outcome,[5],inactive
same,outcome,[8],inactive
same,outcome,[9],inactive
same,outcome,[10],inactive
CC(=O)Nc1cc([As](=O)(O)O)ccc1O,outcome,[1],inactive
same,outcome,[2],inactive
same,outcome,[3],inactive
same,outcome,[4],inactive
same,outcome,[5],inactive
same,outcome,[8],inactive
